# Assay results: PubChem BioAssay (Tox21)
# Several values for one entry are separate records, joined by “and”; a condition that tells them apart may be missing. Identical values can stand only once. Results filed as inconclusive are left out. A call without a number means that no potency is given here. More than one record can exist for a structure, and the calls need not agree. Activity calls are given as the source filed them. Unless noted, calls come from the whole dose curve.
# Key:
# [1] = Nuclear factor erythroid 2-related factor 2/antioxidant responsive element (Nrf2/ARE) small molecule agonists: qHTS cell viability counter screen in human keratinocytes (AID 1919968; active = well fitted curve in the direction sought with a large enough effect in the repeat runs; an effect the other way counts as inactive or inconclusive; note: nearly all actives have a fitted effect of over 55% in size)
# How it was run: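 KeratinoSens HaCaT cells, 1,500/well, preincubated 5 h, then exposed to compounds in DMSO for 23 h at 37 C/5% CO2. Viability read as CellTiter-Fluor fluorescence after 1 h, in the same wells as the ARE-luciferase read.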
# [2] = Nuclear factor erythroid 2-related factor 2/antioxidant responsive element (Nrf2/ARE) small molecule agonists: luciferase reporter gene qHTS assay in human keratinocytes (AID 1919969); note: nearly all actives have a fitted effect of over 35% in size; note: potency is the fitted concentration of half-maximal effect
# [3] = biological target: Gonadotropin-releasing hormone receptor (Homo sapiens) (UniProt P30968); assay: Human gonadotropin-releasing hormone receptor (GnRHR) small molecule agonists, calcium flux assay in GnRHR-HEK293 cells (AID 1920063); note: nearly all actives have a fitted effect of over 35% in size
# How it was run: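 HEK293 cells stably expressing human GnRHR were dye-loaded for 1 h at 37 C. Compound was added in agonist mode and fluorescence (Ex/Em 480/540) recorded kinetically for 3 min. Fifteen concentrations, triplicates.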
# [4] = biological target: KiSS-1 receptor (Homo sapiens) (UniProt Q969F8); assay: Human kisspeptin (KISS1R) small molecule agonists, calcium flux assay in KISS1R-HEK293 cells (AID 1920064; active = well fitted curve in the direction sought with a large enough effect in the repeat runs; an effect the other way counts as inactive or inconclusive)
# How it was run: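 HEK293 cells stably expressing human KISS1R were loaded with calcium dye for 1 h at 37 C, then given compound; fluorescence (Ex/Em 480/540) was read kinetically for 3 min. Fifteen concentrations, triplicate.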
# [5] = G protein-coupled receptor (GPCR) small molecule agonists, calcium flux assay: HEK293 wild type cell line counter screen (AID 1920065)
# How it was run: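 Wild-type HEK293 cells plated 18 h, loaded with calcium dye 1 h at 37 C, then compounds added in agonist mode (ATP as positive control). Kinetic fluorescence Ex/Em 480/540 recorded 3 min at 1 sec intervals; 15 concentrations, triplicate.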
# [6] = p53 small molecule agonists, cell-based qHTS assay with human liver microsomes (AID 1963577)
# How it was run: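 Cells carrying a p53-responsive bla reporter were rested 5 h (37 C, 5% CO2) before compound transfer. Human liver microsomes plus NADPH, 0.5 mg/mL final apiece, supplied metabolism during the 16 h 37 C exposure.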
# [7] = p53 small molecule agonists, cell-based qHTS assay with rat liver microsomes (AID 1963578)
# How it was run: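 Fluorescence from a beta-lactamase reporter under a p53 response element was measured after cells had been incubated 16 h at 37 C with test compound and rat liver microsomes plus NADPH (0.5 mg/mL final each).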
# [8] = p53 small molecule agonists, cell-based qHTS assay with human liver microsomes: qHTS cell viability counter screen (AID 1963579); note: nearly all actives have a fitted effect of over 45% in size; note: potency is the fitted concentration of half-maximal effect
# How it was run: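 Seed p53RE-bla cells at 4,000 per well; incubate 5 h at 37 C; add compound, human liver microsomes and NADPH; incubate 16 h at 37 C; add CellTiter-Glo; after 30 min at room temperature, read luminescence.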
# [9] = p53 small molecule agonists, cell-based qHTS assay with rat liver microsomes: qHTS cell viability counter screen (AID 1963580); note: nearly all actives have a fitted effect of over 45% in size
# How it was run: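 HCT-116 p53RE-bla, 4,000 cells/well, 5 h pre-incubation; cpd + rat liver microsomes 0.5 mg/mL + NADPH 0.5 mg/mL (final); 16 h, 37 C; CellTiter-Glo, 30 min RT; luminescence.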
# [10] = p53 small molecule agonists, cell-based qHTS assay: qHTS cell viability counter screen (AID 1963581); note: nearly all actives have a fitted effect of over 45% in size
# How it was run: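 p53RE-bla HCT-116 cells, compounds added 5 h after plating and incubated 16 h at 37 C. Cytotoxicity measured in the same wells as intracellular ATP by CellTiter-Glo luminescence after 30 min at room temperature.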
# [11] = p53 small molecule agonists, cell-based qHTS assay (AID 1963582; active = well fitted activation curve with a large enough effect in the signal ratio in the repeat runs, not every such curve was filed as active; the % refers to the signal ratio)
# How it was run: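 p53RE-bla reporter cells, compounds added in DMSO after 5 h plating, incubated 16 h at 37 C. Beta-lactamase read via 2 h room-temperature LiveBLAzer B/G FRET substrate, fluorescence intensity.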
# [12] = biological target: 5-hydroxytryptamine receptor 2A (Homo sapiens) (UniProt P28223); assay: 5-hydroxytryptamine receptor 2A (HTR2A) small molecule antagonists, cell-based qHTS assay (AID 1963586); note: nearly all actives have a fitted effect of over 45% in size
# How it was run: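 Antagonist-mode intracellular calcium assay: DOI (4 nM) added after 5 min compound pre-incubation at room temperature to dye-loaded HTR2A-CHO cells. Fluorescence followed for 3 min, sampled every second.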
# [13] = biological target: 5-hydroxytryptamine receptor 2A (Homo sapiens) (UniProt P28223); assay: 5-hydroxytryptamine receptor 2A (HTR2A) small molecule agonists, cell-based qHTS assay (AID 1963587); note: nearly all actives have a fitted effect of over 30% in size
# How it was run: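 Kinetic calcium-flux fluorescence (2 min, 1 sec intervals) after compound addition in agonist mode. HTR2A-CHO cells were cultured 18 h, then dye-loaded 1 h at 37 C.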
# [14] = biological target: Muscarinic acetylcholine receptor M1 (Homo sapiens) (UniProt P11229); assay: Cholinergic receptor muscarinic 1 (CHRM1) small molecule antagonists, cell-based qHTS assay (AID 1963588); note: nearly all actives have a fitted effect of over 40% in size; note: potency is the fitted concentration of half-maximal effect
# How it was run: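 CHRM1-CHO calcium-flux assay, antagonist mode. Cells were seeded 18 h, dye-loaded 1 h at 37 C and given compound for 5 min at RT, then acetylcholine was added at 50nM. FDSS fluorescence was read 3 min; 15 concentrations, three runs.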
# [15] = biological target: Muscarinic acetylcholine receptor M1 (Homo sapiens) (UniProt P11229); assay: Cholinergic receptor muscarinic 1 (CHRM1) small molecule agonists, cell-based qHTS assay (AID 1963589); note: nearly all actives have a fitted effect of over 35% in size
# How it was run: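 CHO cells stably expressing human CHRM1 were loaded with calcium dye for 1 h at 37 C, then compound was added in agonist mode. Intracellular calcium fluorescence was followed kinetically at 1 s intervals. Fifteen concentrations were tested in three independent runs.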
# [16] = cAMP Responsive Elements (CRE) small molecule agonists, cell-based qHTS assay (AID 1963590)
# How it was run: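 CRE-bla HEK 293T cells, 2,000/well in DMEM with 10% dialyzed FBS and 25 mM HEPES, pre-incubated 18 h at 37 C, then exposed to compound 3 h at 37 C. Beta-lactamase reporter read with LiveBLAzer B/G FRET substrate after 2 h at room temperature.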
# [17] = cAMP Responsive Elements (CRE) small molecule antagonists, cell-based qHTS assay (AID 1963591; active = well fitted inhibition curve with a large enough effect in the signal ratio in the repeat runs, not every such curve was filed as active; the % refers to the signal ratio)
# How it was run: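 CRE-bla HEK293T cells plated 18 h, then given compound plus NKH477 at 0.25 uM final for 3 h at 37C. Beta-lactamase reporter read with LiveBLAzer B/G FRET substrate after 2 h at room temperature.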
# [18] = biological target: Beta-2 adrenergic receptor (Homo sapiens) (UniProt P07550); assay: Adrenergic beta2 receptor (ADRB2) small molecule antagonists, cell-based qHTS assay (AID 1963592); note: series mostly up to about 92 µM; nearly all actives have a fitted effect of over 50% in size
# How it was run: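 Cells (CHO, stable ADRB2 overexpression) incubated 18-20hr at 37C; compounds added from DMSO; agonist mix (1nM isoproterenol, 100uM IBMX, 25uM Ro-20-1724) added; 0.5hr RT; d2-cAMP and anti-cAMP-cryptate added; 1hr RT; 665/615 nm read.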
# [19] = biological target: D(2) dopamine receptor (Homo sapiens) (UniProt P14416); assay: Dopamine D2 receptor (DRD2) small molecule agonists, cell-based qHTS assay (AID 1963594); note: nearly all actives have a fitted effect of over 35% in size
# How it was run: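 cAMP accumulation in DRD2-HEK293 cells measured by HTRF after 1 h detection; compounds added 10 min before NKH477 (200nM […]) forskolin-analogue stimulation, 30 min at room temperature, with Ro20-1724 present at 0.1 mM final.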
# [20] = biological target: D(2) dopamine receptor (Homo sapiens) (UniProt P14416); assay: Dopamine D2 receptor (DRD2) small molecule antagonists, cell-based qHTS assay (AID 1963595; active = well fitted inhibition curve with a large enough effect in the signal ratio in the repeat runs, with a control signal flat; the % refers to the signal ratio)
# How it was run: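 In this cell-based antagonist screen, compounds act for 10 min at room temperature before a 30 min challenge with 12 nM quinpirole and 200 nM NKH477. cAMP is quantified by HTRF competition in DRD2-HEK293 cells containing 0.1 mM Ro20-1724.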
# Chain of D(2) dopamine receptor (Homo sapiens) (P14416 whole entry, looked up): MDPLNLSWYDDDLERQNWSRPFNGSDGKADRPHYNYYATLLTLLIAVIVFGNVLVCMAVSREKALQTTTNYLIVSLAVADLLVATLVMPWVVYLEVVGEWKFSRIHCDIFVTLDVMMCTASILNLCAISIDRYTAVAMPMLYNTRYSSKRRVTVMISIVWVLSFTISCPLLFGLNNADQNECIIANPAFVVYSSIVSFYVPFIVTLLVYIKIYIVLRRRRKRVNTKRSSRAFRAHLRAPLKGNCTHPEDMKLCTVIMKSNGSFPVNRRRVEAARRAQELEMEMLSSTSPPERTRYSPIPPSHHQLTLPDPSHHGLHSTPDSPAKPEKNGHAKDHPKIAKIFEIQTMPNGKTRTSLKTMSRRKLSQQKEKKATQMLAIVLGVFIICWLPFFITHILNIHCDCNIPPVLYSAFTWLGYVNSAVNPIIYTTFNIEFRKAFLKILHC
# Chain of Gonadotropin-releasing hormone receptor (Homo sapiens) (P30968 whole entry, looked up): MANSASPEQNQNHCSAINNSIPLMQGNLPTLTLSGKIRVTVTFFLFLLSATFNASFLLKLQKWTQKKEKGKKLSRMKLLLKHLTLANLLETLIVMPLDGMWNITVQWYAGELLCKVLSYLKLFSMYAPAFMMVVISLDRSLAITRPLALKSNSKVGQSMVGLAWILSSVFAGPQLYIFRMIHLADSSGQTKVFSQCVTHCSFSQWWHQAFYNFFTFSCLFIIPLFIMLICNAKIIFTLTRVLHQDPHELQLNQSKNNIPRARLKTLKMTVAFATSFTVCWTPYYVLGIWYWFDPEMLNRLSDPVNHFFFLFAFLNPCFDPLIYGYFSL
# Chain of KiSS-1 receptor (Homo sapiens) (Q969F8 whole entry, looked up): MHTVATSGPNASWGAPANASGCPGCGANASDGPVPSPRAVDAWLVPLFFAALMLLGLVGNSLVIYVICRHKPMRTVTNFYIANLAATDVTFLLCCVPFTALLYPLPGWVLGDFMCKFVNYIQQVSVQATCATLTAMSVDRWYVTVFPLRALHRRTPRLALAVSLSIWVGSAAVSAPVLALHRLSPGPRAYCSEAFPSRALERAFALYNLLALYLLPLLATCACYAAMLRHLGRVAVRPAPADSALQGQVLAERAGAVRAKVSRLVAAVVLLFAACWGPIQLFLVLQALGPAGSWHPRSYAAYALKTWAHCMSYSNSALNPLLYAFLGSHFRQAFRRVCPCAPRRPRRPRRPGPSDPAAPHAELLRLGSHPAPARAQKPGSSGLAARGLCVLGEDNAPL
# Chain of Beta-2 adrenergic receptor (Homo sapiens) (P07550 whole entry, looked up): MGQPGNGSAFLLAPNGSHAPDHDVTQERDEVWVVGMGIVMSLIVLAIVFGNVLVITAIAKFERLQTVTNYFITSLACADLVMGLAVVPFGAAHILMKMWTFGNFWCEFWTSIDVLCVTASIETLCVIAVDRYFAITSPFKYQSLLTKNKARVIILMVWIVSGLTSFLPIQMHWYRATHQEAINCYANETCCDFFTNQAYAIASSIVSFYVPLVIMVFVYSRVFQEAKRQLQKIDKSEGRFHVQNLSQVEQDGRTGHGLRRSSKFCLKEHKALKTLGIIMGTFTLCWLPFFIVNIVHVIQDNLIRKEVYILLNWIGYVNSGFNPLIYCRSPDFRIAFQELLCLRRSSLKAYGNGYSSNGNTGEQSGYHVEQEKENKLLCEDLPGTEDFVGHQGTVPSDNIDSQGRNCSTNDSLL
# Chain of 5-hydroxytryptamine receptor 2A (Homo sapiens) (P28223 whole entry, looked up): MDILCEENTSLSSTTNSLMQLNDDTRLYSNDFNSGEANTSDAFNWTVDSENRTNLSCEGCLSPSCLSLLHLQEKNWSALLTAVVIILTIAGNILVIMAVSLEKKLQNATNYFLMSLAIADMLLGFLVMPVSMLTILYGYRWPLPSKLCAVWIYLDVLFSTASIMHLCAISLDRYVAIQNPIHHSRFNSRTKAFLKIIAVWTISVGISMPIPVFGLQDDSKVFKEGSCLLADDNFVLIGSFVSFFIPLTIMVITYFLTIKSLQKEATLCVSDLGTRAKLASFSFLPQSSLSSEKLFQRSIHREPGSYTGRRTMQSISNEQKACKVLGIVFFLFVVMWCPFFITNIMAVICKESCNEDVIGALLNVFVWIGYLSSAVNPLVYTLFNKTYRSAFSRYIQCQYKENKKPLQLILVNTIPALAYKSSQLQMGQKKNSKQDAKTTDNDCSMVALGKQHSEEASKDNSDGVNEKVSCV
# Chain of Muscarinic acetylcholine receptor M1 (Homo sapiens) (P11229 whole entry, looked up): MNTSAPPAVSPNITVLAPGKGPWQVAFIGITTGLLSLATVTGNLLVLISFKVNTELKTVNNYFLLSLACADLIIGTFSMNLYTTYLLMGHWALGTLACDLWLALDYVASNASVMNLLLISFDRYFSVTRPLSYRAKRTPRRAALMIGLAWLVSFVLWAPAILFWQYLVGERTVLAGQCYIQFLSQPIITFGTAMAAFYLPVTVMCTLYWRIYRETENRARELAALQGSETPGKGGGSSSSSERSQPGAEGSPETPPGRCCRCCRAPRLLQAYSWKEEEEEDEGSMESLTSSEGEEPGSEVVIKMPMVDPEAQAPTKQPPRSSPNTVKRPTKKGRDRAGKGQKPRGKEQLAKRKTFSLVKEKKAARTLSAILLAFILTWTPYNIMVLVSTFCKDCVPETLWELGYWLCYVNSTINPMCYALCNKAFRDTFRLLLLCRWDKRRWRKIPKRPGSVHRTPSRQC
Compound,Potency [1],Potency [2],Potency [3],Potency [4],Potency [5],Potency [6],Potency [7],Potency [8],Potency [9],Potency [10],Potency [11],Potency [12],Potency [13],Potency [14],Potency [15],Potency [16],Potency [17],Potency [18],Potency [19],Potency [20]
CN(C)CCC(c1ccccc1)c1ccccn1 (stereo not drawn),inactive,inactive,inactive,inactive,inactive,inactive,inactive,inactive,inactive,inactive,inactive,inactive,inactive,inactive and 3.26 µM (active),inactive,inactive,inactive,inactive,inactive,inactive
CCCCC/C=C\C/C=C\CCCCCCCC(=O)OC,inactive,27 µM (active) and 68.6 µM (active),inactive,inactive,inactive,inactive,inactive,inactive and 51.3 µM (active),inactive,inactive,inactive,inactive,inactive,inactive,inactive,inactive,inactive,inactive,–,inactive
CCCCCCCCCCCCCCCC(=O)O,inactive,inactive,inactive,inactive,inactive,inactive,inactive,inactive,inactive,inactive,inactive,inactive,inactive,inactive,inactive,inactive,inactive,inactive,inactive,inactive
OB(O)O,inactive,inactive,inactive,inactive,inactive,inactive,inactive,inactive,inactive,inactive,inactive,inactive,inactive,inactive,inactive,inactive,inactive,inactive,inactive,inactive
CCCCCC(=O)O,inactive,inactive,inactive,inactive,inactive,inactive,inactive,inactive,inactive,inactive,inactive,inactive,inactive,inactive,inactive,inactive,inactive,inactive,inactive,inactive
CC(C)c1ccc(C(C)C)cc1,inactive,inactive,inactive,inactive,inactive,inactive,inactive,inactive,inactive,inactive,inactive,inactive,inactive,inactive,inactive,inactive,inactive,inactive,inactive,inactive
C=C[Si](OCCOC)(OCCOC)OCCOC,inactive,inactive,inactive,inactive,inactive,inactive,inactive,inactive,inactive,inactive,inactive,inactive,inactive,inactive,inactive,inactive,inactive,inactive,–,inactive
CN(C)CCCN,inactive,inactive,inactive,inactive,inactive,inactive,inactive,inactive,inactive,inactive,inactive,inactive,inactive,inactive,inactive,inactive,inactive,inactive,inactive,inactive
